Screening results as filed in PubChem BioAssay.
The list is not random: actives were taken first. Their share in the collection is about 1.7%.
KCNH2 WT inh = qHTS for Inhibitors of KCHN2 3.1: Wildtype qHTS; Voltage-gated inwardly rectifying potassium channel KCNH2 (Homo sapiens), Q12809; U2OS, BacMam KCNH2, thallium flux FluxOr; hits give low values; activity change, % at 1.84 µM; hit rate 0.37% among 340,000; AID 720551, 2013;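 active = maximum activity change below -70%; inconclusive = maximum activity change between -70% and -50%; inactive = maximum activity change above -50%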; note: % is set by controls: 0 for no effect and ±100 for the full control effect
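U2OS cells transduced with wild-type KCNH2 virus are loaded with FluxOr dye for 45 min, and thallium flux is measured in kinetic reads before and after stimulation buffer. Rate constants are normalized to DMSO controls.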
KCNH2 3.1 block = qHTS for Inhibitors of KCHN2 3.1: Mutant qHTS | activity change, % (tested at about 1.8 µM) | U2OS KCNH2 3.1, thallium flux FluxOr; hits give low values | Potassium voltage-gated channel subfamily H member 2, brain isoform KCNH2 3.1 (human) | hit rate 0.95% among 340,000;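 active = maximum activity change below -70%; inconclusive = maximum activity change from -70% to -50%; inactive = maximum activity change above -50%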;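 note: thallium influx rate constant from kinetic fluorescence after stimulation buffer; % is set by controls: 0 for no effect and ±100 for the full control effect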
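Virally transduced U2OS (3.1 isoform, 4 h infection in dark at RT) → overnight 37 C → FluxOr + Red40 in HBSS/HEPES, 45 min → stimulation buffer, 2 min kinetic read → rate constant vs DMSO controls.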
TRPML1 blocker = qHTS for Inhibitors of the Human Mucolipin Transient Receptor Potential 1 (TRPML1); activity change, negative = inhibition, % (test concentration not listed); AID 624415, 2012; hit rate 0.02% among 390,000; TRPML1-inducible cells, Ca2+ dye fluorescence, FDSS; hits give low values; inhibition of EC80 agonist-evoked calcium signal; in the data active = activity change below about -50%; inconclusive = between about -30% and that limit;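 note: stimulus is agonist 54-4 at its EC80 concentration; % is set by controls: 0 for no effect and ±100 for the full control effect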
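Calcium fluorescence in TRPML1-DL cells induced overnight with Tet: a 110 s read after compound pin addition, then a 110 s antagonist read after challenge with 54-4 at 4 uM final (EC80).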
TRHR agonist = qHTS for Small Molecule Agonists and Allosteric Enhancers of Human TRH Receptor: Primary Screen for Agonists | Thyrotropin-releasing hormone receptor (Homo sapiens), P34981 | TRHR cells, calcium flux fluo-8, FDSS agonist mode | activation, % at 2 µM | hit rate 0.18% among 360,000 | AID 493084, 2011; in the data active = activation above about 30%; note: 0% is about no effect
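TRHR-expressing cells loaded with fluo-8 calcium dye; 23 nL library compound pin-transferred, kinetic FDSS fluorescence (Ex 480/Em 530) recorded about 180 s for agonist-induced calcium release, before a 10 nM TRH EC20 addition for potentiator mode.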
TRPML1 ag = qHTS for Agonists of the Human Mucolipin Transient Receptor Potential 1 (TRPML1); TRPML1-expressing cells, Ca2+ dye fluorescence, FDSS; activation, % (no concentration beside the values); hit rate 0.12% among 410,000; AID 624414, 2012; in the data active = activation above about 50%; inconclusive = mostly about 30% to 49%; note: 0% is about no effect
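Tetracycline-induced TRPML1-DL cells are seeded and incubated overnight before loading with a no-wash Ca2+ dye and quencher. Agonist activity is taken from the 110 s fluorescence read following compound pin-transfer on an FDSS, before EC80 54-4 challenge.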
TRHR PAM = qHTS for Small Molecule Agonists and Allosteric Enhancers of Human TRH Receptor: Primary Screen for Enhancers; TRHR cells, fluo-8 calcium fluorescence, EC20 TRH enhancement; enhancement, % at 2 µM; hit rate 0.66% among 360,000; in the data active = enhancement above about 30%; note: 0% is about no effect
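TRHR-expressing cells loaded with fluo-8 calcium dye were read kinetically (ex 480/em 530) during compound addition, then stimulated with an EC20 of TRH (10 nM final). Enhancement of the Gq-mediated intracellular calcium response was scored.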
Numbers without * were called inactive; i = inactive; ? = inconclusive; / = not tested or not shown; ! = not active in a repeat.

SMILES	KCNH2 WT inh	KCNH2 3.1 block	TRPML1 blocker	TRHR agonist	TRPML1 ag	TRHR PAM
COc1cc(N)c(Cl)cc1C(=O)N[C@H]1CCN(CCCOc2ccc(F)cc2)C[C@H]1OC	-70*	-84*	0	0	-1	5
O=C(COC(=O)c1ccc(O)cc1)Nc1ccc(Cl)cc1	0	9	4	0	1	-5
COc1cc(OC)c(NC(=O)c2csc(C)c2)cc1Cl	-2	-2	2	0	0	-4
CCCN1CCN(CCNC(=O)Nc2ccccc2OCC)CC1	/	/	-6	1	-1	-2
COc1cc(C(=O)NC2CCCCCCC2)cc(OC)c1OC	-6	11	18	/	3	/
CN(CCCNC(=O)c1cc2c(Cl)nc3ccccc3c2s1)Cc1ccccc1	-307*	/	1	6	0	-6
O=C(N/N=C/c1cccnc1)c1ccccc1OCc1cccc(Br)c1	0	-7	-1	-2	1	-3
O=C1CC(c2nc3ccccc3[nH]2)CN1c1ccccc1 (centres undefined)	-10	-2	17	-1	0	31*
CN(C)CCCNC(=O)/C(=C\c1ccc(-c2ccc(Br)cc2)o1)NC(=O)c1ccccc1	-36	-117*	-26	0	0	-6
Cc1ccc(S(=O)(=O)N/N=C/c2ccc(OCC(=O)N3CCOCC3)cc2)cc1	0	-72*	-2	0	3	1
OC(CN1CCCCC1)CN(c1ccccc1)c1ccccc1 (centres undefined)	38	-183*	84	-1	1	3
O=C(NN=C1CCCCCC1)c1cc(-c2ccccc2)nc2ccccc12	-3	1	0	1	-1	-3
COc1ccc(C(=O)Nc2cccc(-c3ccc(N4CCOCC4)nn3)c2)cc1	25	-2	2	0	-1	37*
Cc1ccc(C)c(NC(=O)CN(C)C(=O)c2ccc(-c3cccc(C(F)(F)F)c3)o2)c1	6	11	-4	0	0	37*
Nc1cc(OCc2ccccc2)ccc1OCc1ccccc1	-4	-6	-4	/	1	/
CC(C)(C)C(=O)Cn1nc(Cl)nc1Cl	-10	-3	17	1	-1	32*
Cc1ccc(S(=O)(=O)Nc2cc3c(cc2N2CCOCC2)n(C)c(=O)n3C)cc1	/	/	5	0	-1	1
CC(=O)Nc1ccc(N(C(=O)c2ccco2)C(C(=O)NC2CCCC2)c2ccc(N3CCOCC3)cc2)cc1 (centres undefined)	i	12	-5	0	0	35*
CCN(CC)CCN(C(=O)c1cccc(N2C(=O)CCC2=O)c1)c1nc2cc3c(cc2s1)OCO3	10	0	23	0	-1	4
CCOc1ccc(C(=O)Nc2cc(-c3nc4ccccc4[nH]3)ccc2Cl)cc1[N+](=O)[O-]	-27	-70*	8	1	0	0
Cc1cc(N2CCOCC2)nc2ccc(NC(=O)C3CCC(C)CC3)cc12 (centres undefined)	-14	-107*	6	0	0	9
CCN(CC(=O)Nc1cc(C)nn1-c1nc(C)cc(C)n1)Cc1ccccc1	8	15	-17	-1	0	33*
CCOC(=O)c1ccc(NC(=S)NC(=O)c2cncc(Br)c2)cc1	-1	9	-6	-1	-1	8
O=C(Nc1ccc(F)cc1)C(=O)c1c(O)[nH]c2ccc([N+](=O)[O-])cc12	-18	-82*	-10	0	0	6
O=C(CCN1C(=O)c2ccccc2C1=O)N1CCOCC1	10	7	-5	0	-1	-10
SMILES	KCNH2 WT inh	KCNH2 3.1 block	TRPML1 blocker	TRHR agonist	TRPML1 ag	TRHR PAM
C#CCOCCOCCOCCNc1nc(N2CCN(C(=O)[C@H](CCCCN)n3cc(CC(C)O)nn3)CC2)nc(N2CCN(C(=O)[C@H](CCCCN)n3cc(CC(C)O)nn3)CC2)n1 (some centres undefined)	-2	-76*	-8	1	0	1
N#Cc1ccc(S(=O)(=O)N2CCCN(c3ccc(C(F)(F)F)cn3)CC2)cc1	36	-32	18	1	1	-13
CCN1CCC(NC(=O)Nc2ccc(F)cc2F)CC1	-4	-86*	-15	-4	0	3
CC(=O)N1c2ccc(S(=O)(=O)N3CCCC(C(=O)Nc4ccc(F)cc4)C3)cc2CC1C (centres undefined)	-4	2	2	-1	0	-1
C=CCC1=C/C(=C\c2c(N)n3nc(CC(=O)N4CCCC4)sc3nc2=O)C=C(OC)C1=O	15	24	-10	187*	68*	7
Cc1cc2oc(C(=O)Nc3cccc(-c4nc5ccccc5o4)c3)c(C)c2cc1Cl	/	/	-15	-1	-1	33*
CC(Sc1nnc(COc2ccc3ccccc3c2)n1C)C(=O)O (centres undefined)	1	-10	29	0	1	-4
CCNc1nc(NC(C)C)nc(NS(=O)(=O)c2ccc(C)cc2)n1	4	26	/	0	/	-2
C=CCC1NS(=O)(=O)OC2CCCC12 (centres undefined)	/	/	-3	0	0	37*
C=CC(=O)N1CCC[C@@H](n2nc(-c3ccc(Oc4ccccc4)cc3)c3c(N)ncnc32)C1	/	/	/	/	1	/
CN(CC(=O)Nc1ccc(Cl)c(C(F)(F)F)c1)C(=O)CCCNC(=O)c1ccc(Cl)cc1	-2	-7	-4	-1	0	-3
CCCCOC(=O)c1cc(Cl)c(O)c(OC)c1	-2	-2	1	-1	1	40*
COC(=O)c1nnn(CC(=O)NC(=O)Nc2ccccc2F)c1C(=O)OC	24	5	43	1	0	31*!
CC(=O)Nc1ccc2sc(C)nc2c1	21	23	4	-1	2	37*
COc1ccc(C(C)=O)cc1COC(=O)CCNS(=O)(=O)c1ccc(C(C)=O)cc1	3	1	-16	0	1	15
CCc1cc(=O)oc2c(C)c(OC(C)C(=O)NCCCn3ccnc3)ccc12 (centres undefined)	13	11	5	0	-1	-8
CCOC(=O)[C@@H](C)N(C(=O)OC(C)(C)C)S(=O)(=O)N(Cc1ccccc1)[C@@H](C(=O)OC)C(C)C	/	/	/	/	57*	/
